Columns and labels:
Test in all cases: DAPPL (digital affinity profiling via proximity ligation, sequencing); 10 mM Tris-HCl pH 7.5, 50 mM NaCl, 1 mM DTT, 4% glycerol, room temperature, 30 min; GST-TFs on glutathione beads, 16-mer random dsDNA library, 0.1% formaldehyde crosslink after washing; high values mean tight binding
[1] = target: T1, FEV (Homo sapiens, UniProt Q99581 1-238); details: protein: recombinant; tags: N-terminal GST; dsDNA, one strand shown
T1 sequence: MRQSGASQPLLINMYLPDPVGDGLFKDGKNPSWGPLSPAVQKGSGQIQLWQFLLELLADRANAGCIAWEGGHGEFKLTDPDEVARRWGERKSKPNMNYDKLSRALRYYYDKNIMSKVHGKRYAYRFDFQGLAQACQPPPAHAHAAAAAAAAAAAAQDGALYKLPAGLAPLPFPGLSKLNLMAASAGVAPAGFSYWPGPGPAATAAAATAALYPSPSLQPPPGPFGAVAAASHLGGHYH
Summary of the method: (§1)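 GST fusions of human transcription factors were expressed in yeast and captured with glutathione beads. Once given DNA barcodes and pooled alongside a tag-only sample, they were incubated for 30 min at room temperature with 200 nmole of a random double-stranded 16-mer DNA library in Tris/NaCl/DTT/glycerol buffer, then washed, crosslinked (0.1% formaldehyde), proximity-ligated, PCR-amplified and sequenced on an Illumina NextSeq500. The binding signal of each hexamer is its read frequency for a factor divided by its frequency for the tag-only sample.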

[2] = target: ETV5 (Homo sapiens, UniProt P41161 1-510); details: protein: recombinant; tags: N-terminal GST; dsDNA, one strand shown
Sequence of ETV5 (P41161 whole entry): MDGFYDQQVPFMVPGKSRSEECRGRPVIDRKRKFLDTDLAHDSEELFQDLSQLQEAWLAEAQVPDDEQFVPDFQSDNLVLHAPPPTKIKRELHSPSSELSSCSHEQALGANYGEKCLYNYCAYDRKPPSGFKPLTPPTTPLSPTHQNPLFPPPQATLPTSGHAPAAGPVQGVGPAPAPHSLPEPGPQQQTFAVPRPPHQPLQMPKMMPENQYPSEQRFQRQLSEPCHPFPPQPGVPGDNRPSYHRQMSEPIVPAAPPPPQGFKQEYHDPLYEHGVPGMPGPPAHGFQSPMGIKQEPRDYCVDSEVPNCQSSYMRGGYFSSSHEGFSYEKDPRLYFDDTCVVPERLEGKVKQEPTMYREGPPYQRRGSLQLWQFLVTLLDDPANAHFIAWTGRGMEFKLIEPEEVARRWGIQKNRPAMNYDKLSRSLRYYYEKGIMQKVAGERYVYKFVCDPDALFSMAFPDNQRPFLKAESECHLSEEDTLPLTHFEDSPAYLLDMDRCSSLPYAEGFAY
Summary of the method: as §1

[3] = target: HSF1 (Homo sapiens, UniProt Q00613 1-529); details: protein: recombinant; tags: N-terminal GST; chain copies: 3; dsDNA, one strand shown
Sequence of HSF1 (Q00613 whole entry): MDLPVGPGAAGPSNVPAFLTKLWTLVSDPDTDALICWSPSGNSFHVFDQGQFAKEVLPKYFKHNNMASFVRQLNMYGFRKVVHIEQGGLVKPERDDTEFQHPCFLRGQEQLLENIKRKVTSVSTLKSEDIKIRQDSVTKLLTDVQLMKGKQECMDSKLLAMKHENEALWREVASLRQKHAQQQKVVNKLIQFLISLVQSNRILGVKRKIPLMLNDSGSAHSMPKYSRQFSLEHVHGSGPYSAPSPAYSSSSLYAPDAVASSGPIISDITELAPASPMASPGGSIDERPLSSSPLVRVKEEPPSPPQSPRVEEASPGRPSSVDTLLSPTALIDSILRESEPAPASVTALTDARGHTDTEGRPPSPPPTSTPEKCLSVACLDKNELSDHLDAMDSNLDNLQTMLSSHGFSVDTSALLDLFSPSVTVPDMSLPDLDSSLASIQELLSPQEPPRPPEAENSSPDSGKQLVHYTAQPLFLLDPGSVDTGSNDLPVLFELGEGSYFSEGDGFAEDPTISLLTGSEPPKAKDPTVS
Summary of the method: as §1

[4] = target: T2, SPIC (Homo sapiens, UniProt Q8N5J4 1-248); details: protein: recombinant; tags: N-terminal GST; dsDNA, one strand shown
T2 sequence: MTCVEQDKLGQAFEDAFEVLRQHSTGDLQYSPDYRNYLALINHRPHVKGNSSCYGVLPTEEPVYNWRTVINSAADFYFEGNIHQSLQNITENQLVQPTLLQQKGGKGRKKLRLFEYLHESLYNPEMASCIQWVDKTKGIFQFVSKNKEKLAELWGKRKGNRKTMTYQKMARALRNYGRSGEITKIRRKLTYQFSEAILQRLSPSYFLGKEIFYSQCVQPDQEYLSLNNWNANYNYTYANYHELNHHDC
Summary of the method: as §1

[5] = target: ELF4 (Homo sapiens, UniProt Q99607 1-663); details: protein: recombinant; tags: N-terminal GST; dsDNA, one strand shown
Sequence of ELF4 (Q99607 whole entry): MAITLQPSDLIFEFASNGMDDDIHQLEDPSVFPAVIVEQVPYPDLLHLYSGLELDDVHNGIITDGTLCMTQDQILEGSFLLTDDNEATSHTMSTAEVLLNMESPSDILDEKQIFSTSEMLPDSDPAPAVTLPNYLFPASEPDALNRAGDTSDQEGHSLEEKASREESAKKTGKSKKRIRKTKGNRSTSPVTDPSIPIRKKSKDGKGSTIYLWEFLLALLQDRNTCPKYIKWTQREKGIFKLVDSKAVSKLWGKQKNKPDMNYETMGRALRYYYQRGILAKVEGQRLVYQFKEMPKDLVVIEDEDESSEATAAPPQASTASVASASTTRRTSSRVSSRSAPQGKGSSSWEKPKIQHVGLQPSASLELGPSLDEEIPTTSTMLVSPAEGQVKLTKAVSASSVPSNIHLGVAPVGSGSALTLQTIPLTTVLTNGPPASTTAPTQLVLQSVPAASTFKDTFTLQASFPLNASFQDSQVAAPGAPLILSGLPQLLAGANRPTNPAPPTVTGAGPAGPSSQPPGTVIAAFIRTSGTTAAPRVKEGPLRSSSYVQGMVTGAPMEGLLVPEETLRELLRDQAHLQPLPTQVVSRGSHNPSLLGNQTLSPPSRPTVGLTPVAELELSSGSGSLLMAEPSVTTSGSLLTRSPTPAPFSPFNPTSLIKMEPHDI
Summary of the method: as §1

[6] = target: T3, ELK4 (Homo sapiens, UniProt P28324-2 1-405); details: protein: recombinant; tags: N-terminal GST; dsDNA, one strand shown
T3 sequence: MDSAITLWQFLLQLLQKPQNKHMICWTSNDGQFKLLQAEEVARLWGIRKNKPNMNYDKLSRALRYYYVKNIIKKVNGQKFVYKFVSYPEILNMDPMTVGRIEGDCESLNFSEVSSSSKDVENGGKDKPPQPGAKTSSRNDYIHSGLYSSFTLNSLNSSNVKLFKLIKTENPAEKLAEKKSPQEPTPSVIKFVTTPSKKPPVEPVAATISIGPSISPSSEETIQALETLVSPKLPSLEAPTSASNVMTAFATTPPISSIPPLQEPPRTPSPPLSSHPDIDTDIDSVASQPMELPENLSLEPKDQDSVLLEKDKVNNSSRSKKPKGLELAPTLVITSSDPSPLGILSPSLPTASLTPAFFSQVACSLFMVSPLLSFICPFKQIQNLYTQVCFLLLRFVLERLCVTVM
Summary of the method: as §1

[7] = target: T4, ETV2 (Homo sapiens, UniProt O00321 1-342); details: protein: recombinant; tags: N-terminal GST; dsDNA, one strand shown
T4 sequence: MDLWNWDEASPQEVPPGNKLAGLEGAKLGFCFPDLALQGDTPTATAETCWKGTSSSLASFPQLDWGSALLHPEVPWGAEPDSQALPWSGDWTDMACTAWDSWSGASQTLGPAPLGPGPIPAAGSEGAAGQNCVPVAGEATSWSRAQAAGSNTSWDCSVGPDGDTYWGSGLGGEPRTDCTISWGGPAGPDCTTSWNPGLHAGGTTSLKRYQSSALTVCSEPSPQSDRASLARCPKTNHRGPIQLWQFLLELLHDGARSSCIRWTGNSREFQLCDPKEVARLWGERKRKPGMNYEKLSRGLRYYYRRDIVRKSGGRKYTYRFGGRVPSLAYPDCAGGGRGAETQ
Summary of the method: as §1

[8] = target: T5, ELF3 (Homo sapiens, UniProt P78545 1-371); details: protein: recombinant; tags: N-terminal GST; dsDNA, one strand shown
T5 sequence: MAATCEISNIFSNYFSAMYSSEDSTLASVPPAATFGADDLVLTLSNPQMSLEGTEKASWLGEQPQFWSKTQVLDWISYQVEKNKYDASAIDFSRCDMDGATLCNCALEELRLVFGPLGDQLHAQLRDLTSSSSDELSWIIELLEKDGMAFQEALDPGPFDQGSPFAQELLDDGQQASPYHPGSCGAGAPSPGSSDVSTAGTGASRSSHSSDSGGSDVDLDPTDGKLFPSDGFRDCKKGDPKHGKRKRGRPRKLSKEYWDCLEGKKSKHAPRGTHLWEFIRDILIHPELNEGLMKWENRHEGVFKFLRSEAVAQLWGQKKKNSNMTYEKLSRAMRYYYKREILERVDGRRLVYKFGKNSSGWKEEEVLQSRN
Summary of the method: as §1

[9] = target: CRX (Homo sapiens, UniProt O43186 1-299); details: protein: recombinant; tags: N-terminal GST; dsDNA, one strand shown
Sequence of CRX (O43186 whole entry): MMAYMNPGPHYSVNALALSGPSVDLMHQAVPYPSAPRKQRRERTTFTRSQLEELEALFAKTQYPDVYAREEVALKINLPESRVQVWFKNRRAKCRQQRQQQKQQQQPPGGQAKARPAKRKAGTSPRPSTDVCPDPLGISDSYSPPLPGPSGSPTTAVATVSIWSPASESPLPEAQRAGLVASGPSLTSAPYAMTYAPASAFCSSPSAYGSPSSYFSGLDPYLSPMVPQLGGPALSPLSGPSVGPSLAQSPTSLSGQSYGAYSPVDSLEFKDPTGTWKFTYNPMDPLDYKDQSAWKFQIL
Summary of the method: as §1

[10] = target: ETV1 (Homo sapiens, UniProt P50549 1-477); details: protein: recombinant; tags: N-terminal GST; dsDNA, one strand shown
Sequence of ETV1 (P50549 whole entry): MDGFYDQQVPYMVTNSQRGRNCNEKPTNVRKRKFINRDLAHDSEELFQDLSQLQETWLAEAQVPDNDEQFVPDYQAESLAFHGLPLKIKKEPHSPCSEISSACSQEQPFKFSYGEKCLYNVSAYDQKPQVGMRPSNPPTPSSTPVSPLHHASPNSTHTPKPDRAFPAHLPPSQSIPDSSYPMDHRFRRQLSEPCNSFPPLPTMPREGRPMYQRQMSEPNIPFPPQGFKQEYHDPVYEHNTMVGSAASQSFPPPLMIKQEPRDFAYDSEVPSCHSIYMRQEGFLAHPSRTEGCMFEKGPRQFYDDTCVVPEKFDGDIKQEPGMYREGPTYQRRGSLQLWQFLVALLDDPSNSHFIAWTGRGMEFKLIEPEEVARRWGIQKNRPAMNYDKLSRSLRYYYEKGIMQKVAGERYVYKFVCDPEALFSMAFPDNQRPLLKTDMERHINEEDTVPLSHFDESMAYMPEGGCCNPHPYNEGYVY
Summary of the method: as §1

Row | Sequence | binding signal [1] | binding signal [2] | binding signal [3] | binding signal [4] | binding signal [5] | binding signal [6] | binding signal [7] | binding signal [8] | binding signal [9] | binding signal [10]
1 | TTATGA | 1.07 fold enrichment (6-mer frequency, TF over GST control) | 1.16 fold enrichment (6-mer frequency, TF over GST control) | 1.45 fold enrichment (6-mer frequency, TF over GST control) | 1.26 fold enrichment (6-mer frequency, TF over GST control) | 1.05 fold enrichment (6-mer frequency, TF over GST control) | 1.07 fold enrichment (6-mer frequency, TF over GST control) | 1.09 fold enrichment (6-mer frequency, TF over GST control) | 1.31 fold enrichment (6-mer frequency, TF over GST control) | 1.99 fold enrichment (6-mer frequency, TF over GST control) | 1.17 fold enrichment (6-mer frequency, TF over GST control)
2 | CCTATC | 1.16 fold enrichment (6-mer frequency, TF over GST control) | 1.14 fold enrichment (6-mer frequency, TF over GST control) | 1.06 fold enrichment (6-mer frequency, TF over GST control) | 1.1 fold enrichment (6-mer frequency, TF over GST control) | 1.16 fold enrichment (6-mer frequency, TF over GST control) | 1.14 fold enrichment (6-mer frequency, TF over GST control) | 1.08 fold enrichment (6-mer frequency, TF over GST control) | 1.23 fold enrichment (6-mer frequency, TF over GST control) | 1.15 fold enrichment (6-mer frequency, TF over GST control) | 1.16 fold enrichment (6-mer frequency, TF over GST control)
3 | TGTTCT | 1.28 fold enrichment (6-mer frequency, TF over GST control) | 1.32 fold enrichment (6-mer frequency, TF over GST control) | 2.8 fold enrichment (6-mer frequency, TF over GST control) | 1.45 fold enrichment (6-mer frequency, TF over GST control) | 1.42 fold enrichment (6-mer frequency, TF over GST control) | 1.3 fold enrichment (6-mer frequency, TF over GST control) | 1.23 fold enrichment (6-mer frequency, TF over GST control) | 1.38 fold enrichment (6-mer frequency, TF over GST control) | 1.45 fold enrichment (6-mer frequency, TF over GST control) | 1.39 fold enrichment (6-mer frequency, TF over GST control)
4 | TAATCT | 1.3 fold enrichment (6-mer frequency, TF over GST control) | 1.44 fold enrichment (6-mer frequency, TF over GST control) | 3.55 fold enrichment (6-mer frequency, TF over GST control) | 1.3 fold enrichment (6-mer frequency, TF over GST control) | 1.51 fold enrichment (6-mer frequency, TF over GST control) | 1.4 fold enrichment (6-mer frequency, TF over GST control) | 1.34 fold enrichment (6-mer frequency, TF over GST control) | 1.57 fold enrichment (6-mer frequency, TF over GST control) | 5.78 fold enrichment (6-mer frequency, TF over GST control) | 1.52 fold enrichment (6-mer frequency, TF over GST control)
5 | TTCCTT | 1.76 fold enrichment (6-mer frequency, TF over GST control) | 2 fold enrichment (6-mer frequency, TF over GST control) | 1.61 fold enrichment (6-mer frequency, TF over GST control) | 1.99 fold enrichment (6-mer frequency, TF over GST control) | 1.79 fold enrichment (6-mer frequency, TF over GST control) | 1.75 fold enrichment (6-mer frequency, TF over GST control) | 1.79 fold enrichment (6-mer frequency, TF over GST control) | 1.76 fold enrichment (6-mer frequency, TF over GST control) | 1.33 fold enrichment (6-mer frequency, TF over GST control) | 2.04 fold enrichment (6-mer frequency, TF over GST control)
6 | ATTATT | 1.15 fold enrichment (6-mer frequency, TF over GST control) | 1.17 fold enrichment (6-mer frequency, TF over GST control) | 1.8 fold enrichment (6-mer frequency, TF over GST control) | 1.2 fold enrichment (6-mer frequency, TF over GST control) | 1.24 fold enrichment (6-mer frequency, TF over GST control) | 1.23 fold enrichment (6-mer frequency, TF over GST control) | 1.11 fold enrichment (6-mer frequency, TF over GST control) | 1.1 fold enrichment (6-mer frequency, TF over GST control) | 2.37 fold enrichment (6-mer frequency, TF over GST control) | 1.29 fold enrichment (6-mer frequency, TF over GST control)
7 | ATAAAT | 1.11 fold enrichment (6-mer frequency, TF over GST control) | 1.22 fold enrichment (6-mer frequency, TF over GST control) | 1.41 fold enrichment (6-mer frequency, TF over GST control) | 1.16 fold enrichment (6-mer frequency, TF over GST control) | 1.16 fold enrichment (6-mer frequency, TF over GST control) | 1.17 fold enrichment (6-mer frequency, TF over GST control) | 1.13 fold enrichment (6-mer frequency, TF over GST control) | 1.24 fold enrichment (6-mer frequency, TF over GST control) | 1.75 fold enrichment (6-mer frequency, TF over GST control) | 1.13 fold enrichment (6-mer frequency, TF over GST control)
8 | ATGCAA | 1.23 fold enrichment (6-mer frequency, TF over GST control) | 1.25 fold enrichment (6-mer frequency, TF over GST control) | 1.08 fold enrichment (6-mer frequency, TF over GST control) | 1.11 fold enrichment (6-mer frequency, TF over GST control) | 1.25 fold enrichment (6-mer frequency, TF over GST control) | 1.32 fold enrichment (6-mer frequency, TF over GST control) | 1.26 fold enrichment (6-mer frequency, TF over GST control) | 1.36 fold enrichment (6-mer frequency, TF over GST control) | 1.07 fold enrichment (6-mer frequency, TF over GST control) | 1.26 fold enrichment (6-mer frequency, TF over GST control)
